IL1B secr inh = inhibitors of inflammasome signaling (IL-1 beta secretion) | activity change, % at 57.5 µM | 360,000 tested, 4.7% active | THP-1 LPS/ATP IL-1B secretion, AlphaLISA, 16 h; hits give low values; in the data active means activity change below about -50%; inconclusive means mostly about -30% to -49%; further: on the % scale 0 is the no-effect control and ±100 the full control effect
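Secreted IL-1B measured by AlphaLISA bead assay after 16 h compound exposure of THP-1 cells; compounds (final up to 57.5 uM) added 1 h before LPS (250 ng/mL) and ATP (1.25 mM) stimulation; lower signal means less secretion.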
TGFb SMAD3 inh = blocks TGF-b signaling; HepG2 CAGA-GFP TGF-b/SMAD3 reporter, GFP fluorescence, 18 h; TGF-beta stimulated, 500 pg/mL final; Potency, µM (doses to about 46.1 µM), for the others: at the highest dose activity, negative = inhibition, actives largely listed as inhibitors; 410,000 tested, 1.2% active; further: potency means the concentration at half of the fitted maximal effect; on the % scale 0 is the no-effect control and ±100 the full control effect; nearly all actives have a fitted effect of over 65% in size
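HEPG2 CAGA-GFP reporter cells (1000/well, DMEM with 1% FBS) received compounds, then recombinant TGF-beta at 500 pg/mL final for 18 hours at 37 degrees C. Per-cell GFP summed per well was normalised to unstimulated and stimulated DMSO controls before curve fitting.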
ASM inhibitor = blocks human secretory acid sphingomyelinase; P17405; placental ASM, HMU-PC fluorogenic substrate, 60 min; Potency, µM (titrated, usually from 57.5 µM), without a hit: at the highest dose activity change, negative = inhibition, actives largely listed as inhibitors; 340,000 tested, 0.006% active; further: potency means the concentration at half of the fitted maximal effect
Target sequence (P17405 47-631 limits assumed): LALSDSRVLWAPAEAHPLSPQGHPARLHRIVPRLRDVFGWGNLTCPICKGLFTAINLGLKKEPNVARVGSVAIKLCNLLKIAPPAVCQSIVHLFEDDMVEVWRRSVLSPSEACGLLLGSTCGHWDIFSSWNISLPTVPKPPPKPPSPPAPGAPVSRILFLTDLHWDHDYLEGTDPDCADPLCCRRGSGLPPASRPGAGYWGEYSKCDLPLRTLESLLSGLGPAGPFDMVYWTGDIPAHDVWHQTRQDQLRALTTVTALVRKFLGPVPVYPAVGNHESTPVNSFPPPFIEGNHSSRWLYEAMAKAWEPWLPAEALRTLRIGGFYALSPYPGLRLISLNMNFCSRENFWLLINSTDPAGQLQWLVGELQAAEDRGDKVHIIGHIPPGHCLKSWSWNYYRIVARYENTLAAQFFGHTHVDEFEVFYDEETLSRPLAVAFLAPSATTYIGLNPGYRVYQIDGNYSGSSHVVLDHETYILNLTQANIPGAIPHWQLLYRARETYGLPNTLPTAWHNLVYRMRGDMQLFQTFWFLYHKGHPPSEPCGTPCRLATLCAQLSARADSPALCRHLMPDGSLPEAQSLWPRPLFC
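Fluorogenic HMU-PC substrate (9 uM final) is turned over by placental ASM in 60 min at 37 C after a 10 min compound preincubation. Reaction ended by alkaline stop (pH 10), with fluorescence read at 386/447 nm.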
TDP1 cell noCPT = qHTS for Inhibitors of human tyrosyl-DNA phosphodiesterase 1 (TDP1): qHTS in cells in absence of CPT; DT40 Tdp1-/- hTDP1 cells, no CPT, ATP luminescence, 48 h; Potency, µM (doses to about 46.2 µM), for the others: top-dose activity change, negative = growth inhibition, actives largely listed as inhibitors; 420,000 tested, 15% active; AID 686978, 2013; further: potency means the concentration at half of the fitted maximal effect; on the % scale 0 is the no-effect control and ±100 the full control effect; nearly all actives have a fitted effect of over 55% in size
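DT40 Tdp1-/-;hTDP1 cells, no CPT (DMSO vehicle only), 400 cells/well; compounds pin-transferred; ≥48 hr, 37 °C; CellTiter-Glo 30 min RT dark, luminescence read.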
HepG2 viability = counter-screen for TGF-b inhibitors: cytotoxicity in HepG2 cells; 410,000 tested, 0.76% active; AID 588856; Potency, µM (titrated, usually from 46.1 µM), for inactives: top-dose activity change, negative = cytotoxicity, hits mostly cytotoxic; HepG2 CAGA-GFP viability, ATP luminescence, 18 h; further: potency means the concentration at half of the fitted maximal effect
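CellTiter-Glo luminescence gave cytotoxicity after 18 hours at 37 degrees C. The cells were HepG2 CAGA-GFP in 1% FBS DMEM, stimulated with 500 pg/mL TGF-beta after compound addition. %Activity was normalised to no-cell wells (complete cell-killing) and DMSO (no toxicity), and curves were fitted and classified.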
DT40 TDP1 CPT = growth inhibition of DT40 Tdp1-/-;hTDP1 cells with camptothecin (screen for TDP1 inhibitors). 420,000 tested, 12% active. AID 686979. chicken DT40 Tdp1-/-;hTDP1 cells + 20 nM CPT, ATP luminescence, 48 h. Potency, µM (series often up to 46.2 µM), for inactives: top-dose activity change, negative = growth inhibition, hits mostly inhibitors; further: potency means the concentration at half of the fitted maximal effect; on the % scale 0 is the no-effect control and ±100 the full control effect; nearly all actives have a fitted effect of over 55% in size
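Chicken DT40 Tdp1-/- cells complemented with human TDP1, 400 cells/well, exposed to compounds plus 20 nM camptothecin for at least 48 h at 37 C; viability read as ATP content by CellTiter-Glo luminescence.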
An asterisk follows results filed as active; ? = inconclusive; / = not tested or not shown. The list is not random: actives were taken first. Their share in the collection is about 19%. Unless noted, the call rests on the fitted dose curve; in most records, active means well fitted curve in the direction sought with a large enough effect; inconclusive means small, poorly fitted or top-dose-only effect, or another doubt; inactive means no such curve, though single readings can be large; an effect the other way counts as inactive or inconclusive.

SMILES | IL1B secr inh | TGFb SMAD3 inh | ASM inhibitor | TDP1 cell noCPT | HepG2 viability | DT40 TDP1 CPT
Cc1ccc(N2C(=O)C(CC(=O)Nc3ccccc3)N(CCC3=CCCCC3)C2=O)cc1 (stereo not given) | / | ? | / | 21µM* | -62% | 16µM*
CCOC(=O)c1oc2ccccc2c1COC(=O)CNC(=O)c1cccc(C)c1 | 0 | 15% | -1% | 5% | -2% | 1%
O=C(Nc1ccc(F)c(Cl)c1)C1Cc2c(-c3cccc(F)c3)ccnc2O1 (stereo not given) | ? | ? | / | ? | -50% | ?
CCOC(=O)N1CCN(C(=O)c2ccc3c(c2)N(C)C(=O)/C(=C\c2ccc(OCC)c(OC)c2)S3)CC1 | ? | ? | -1% | 16µM* | -13% | ?
O=C(CSc1ccc(Cl)cc1)N1N=CCC1c1ccccc1 (stereo not given) | -63* | -6% | -2% | ? | 3% | ?
CCOC(=O)c1ccc(NC(=O)CC2C(=O)N(c3ccc(F)cc3)C(=O)N2Cc2ccc3c(c2)OCO3)cc1 (stereo not given) | / | -4% | / | ? | -18% | ?
CCN(c1ccccc1)S(=O)(=O)c1ccc(Cl)c(C(=O)N2CCCC2)c1 | 32 | -4% | 4% | 15µM* | 1% | ?
OC(CNCc1ccccc1F)COc1cccc2ccccc12 (stereo not given) | -70* | ? | 0% | ? | -181% | ?
COc1ccc(CCNC(=O)c2cc(-c3ccccn3)nc3ccccc23)cc1 | 5 | 7% | 1% | ? | -18% | ?
COc1ccc(CNc2cc(-c3ccc(OC)cc3)nc3nncn23)cc1 | / | ? | / | 16µM* | -21% | ?
Cc1cc(C)cc(NC(=O)C(c2ccccc2)N2CCCC2)c1 (stereo not given) | ? | -16% | 3% | 2.9µM* | -28% | 3.7µM*
Cc1c(/C=C(\C#N)C(=O)Nc2cccc(Cl)c2)c2ccccc2n1Cc1ccccc1 | / | -15% | / | 5.8µM* | 1% | ?
CCOC(=O)C1CCN(Cc2cnc(Oc3ccc(C(C)(C)C)cc3)s2)CC1 | 47 | 0% | 2% | 21µM* | -16% | ?
Nc1ncnc2c1ncn2[C@@H]1O[C@H](CNCc2cn(CC(=O)NC3CC3)c3ccccc23)[C@@H](O)[C@H]1O | -5 | -4% | 3% | -4% | -16% | -5%
CN(c1ccc([N+](=O)[O-])cc1/C=N/NC(=O)COc1ccccc1)C1CCCCC1 | -3 | 11% | -14% | 16µM* | 3% | ?
Nc1sc(-c2ccccc2)cc1C(=O)N1CCNCC1 | ? | / | / | -25% | / | ?
Clc1cccc(/C=N/Nc2nnc(Cl)c3ccccc23)c1 | ? | ? | -3% | -24% | -7% | ?
CC1Cc2ccccc2N1C1=CC(=O)CCC1 (stereo not given) | 85 | ? | 0% | 5.8µM* | -10% | 7.3µM*
COc1cccc(C(NC(C)=O)c2nc(-c3ccc(C)c(C)c3)cs2)c1 (stereo not given) | 16 | ? | / | ? | -46% | ?
COCCn1c(SCC(=O)c2ccccc2)nc2c(c1=O)SC(C)C2 (stereo not given) | -5 | -4% | -6% | ? | -3% | 23µM*
COCCN1Cc2cccc(C(=O)Nc3ccc(-c4nc5ccccc5[nH]4)cc3)c2C1=O | -17 | 0% | 23% | -26% | -1% | -23%
O=C(CN1CCCC1c1cccs1)Nc1cccc(S(=O)(=O)N2CCCC2)c1 (stereo not given) | 11 | -15% | 1% | ? | -17% | 15µM*
Brc1cccc[n+]1C/C=C/C[n+]1ccccc1Br | / | 13% | / | -18% | -77% | 0%

Screening data (PubChem)
